# Paper PMC12136788
# Substitutions are numbered along the chain they refer to. Whole data set: some 24,000 sequences, median “enrichment r” near 0.99, cut for the highest 2% near 3.7. The sample holds the highest values, similar sequences and a random draw of the others, so the mix is not that of the screen.
# B1: chr22:36164377:36164378:-_ENSG00000100320_ENST00000405409|hu_hu|motif|central (ssRNA)
# RNA: GGGAGUUCUACAGUCCGACGAUCACGGCCCUCUACCACGGUGCCGUGUAAUUUCUCCCUGGCCCUGUCUGCAUCAGCACGGUUCUCGAAAGUUACGAACCCGAAUCCCUUAGAGCCACGUUCAUUAAAGAUUAUUUCUACAUCCAACAGAGGAUUGAGCAUCA
# B2: chr6:86333760:86333761:-_ENSG00000135316_ENST00000355238|hu_mus|hu_hu_hu_mus_True|98_108 (ssRNA)
# RNA: GGGAGUUCUACAGUCCGACGAUCUUCUUCAAGAAUCUGUUCCUUGGUUUUACUCUUAGGAAUCGAGCCCACAAAAAGCCUAUUGUUGGCAACUGAGAUGCAGACACCAAUGUGCUUCCCGGAACGAAUUUCAUGAUUAUUAUACAACAGAGGAUUGAGCAUCA
# B3: chr12:493273:493274:-_ENSG00000073614_ENST00000399788|hu_mus|hu_hu_hu_mus_False|58_108 (ssRNA)
# RNA: GGGAGUUCUACAGUCCGACGAUCUUUUCUCUCUACCACAGGGAUCUUCAAUGUAGAUCCUUGAAGUUCCCAAAAUUUUGCUAGUUGAUCCAAGAAGUCCAAUCUUACUCUAGUCAUUGCCUCAAGUUCAUUCAGGCGCUGGACCAACAGAGGAUUGAGCAUCA
# B4: chr2:117093540:117093541:+_ENSMUSG00000027349_ENSMUST00000028825|mus_hu|motif|central (ssRNA)
# RNA: GGGAGUUCUACAGUCCGACGAUCCAUUGUAAUCGUUGUCUUGGGUGACAAAGCAUAACGCUUAGGCUGAUAAAUUCUUGCGGUAUCAUCUGUUUUUACCUUUGCUCUAUCAGACCAUCCAAAGGACUGUACAGUCACAUCUAACAACAGAGGAUUGAGCAUCA
# B5: chr16:45382771:45382772:-_ENSMUSG00000022661_ENSMUST00000163230|mus_mus|mus_mus_mus_hu_True|28_98 (ssRNA)
# RNA: GGGAGUUCUACAGUCCGACGAUCCUGGGUCAUGUUAUGGGCCCAAUGGACAGGGAGGGCAUGCUUCUCAAAAAAUGUGAGCUAUUGUCUAAGACUAACAAUAUUUACUAAGUGCUAAAAAUAAGUUAAAUGAAUAAGUUAAGACAACAGAGGAUUGAGCAUCA
# B6: chr16:45382771:45382772:-_ENSMUSG00000022661_ENSMUST00000163230|mus_mus|mus_mus_mus_hu_True|28_28 (ssRNA)
# RNA: B5 RNA with G38A, G39A, C41A, C43A
# B7: chr16:45382771:45382772:-_ENSMUSG00000022661_ENSMUST00000163230|mus_mus|mus_mus_mus_hu_True|1_28 (ssRNA)
# RNA: GGGAGUUCUACAGUCCGACGAUCCUGGGUCAUGUUAUAAGACAAAUGGACAGGGAGGGCAUGCUUCUCAAAAAAUGUGAGCUAUUGUCUAAGACUAACAAUAUUUACUAAGUGCUAAAAAUAAGUUAAAUGAAUAAACAUUACCAACAGAGGAUUGAGCAUCA
# B8: chr16:45382771:45382772:-_ENSMUSG00000022661_ENSMUST00000163230|mus_mus|mus_mus_mus_hu_True|28_58 (ssRNA)
# RNA: B5 RNA with G38A, G39A, C41A, C43A, G80A, U84C, G86C
# B9: chr16:45382771:45382772:-_ENSMUSG00000022661_ENSMUST00000163230|mus_mus|mus_mus_mus_hu_True|8_28 (ssRNA)
# RNA: GGGAGUUCUACAGUCCGACGAUCCUGGGUCAUGUUAUAAGACAAAUGGACAGGGAGGGCAUGCUUCUCAAAAAAUGUGAGCUAUUGUCUAAGACUAACAAUAUUUACUAAGUGCUAAAAAUAAGUUUUAAAUGGACGUUAAGACAACAGAGGAUUGAGCAUCA
# B10: chr6:29491266:29491267:-_ENSMUSG00000012535_ENSMUST00000012679|mus_mus|FALSE|FALSE (ssRNA)
# RNA: GGGAGUUCUACAGUCCGACGAUCGGGUUGGGCUCUACAUUAAAAGCAACUUUGACCCUGGCUAGUCCGGACUAUCAUCCCUAACCAUGAUAUAAGCAGACCAGGCUCCUUGUCUGGACAUUUCUAAAGGUGAACAGUUGGGGGCAACAGAGGAUUGAGCAUCA
# B11: chr3:182775190:182775191:-_ENSG00000078070_ENST00000265594|hu_mus|FALSE|FALSE (ssRNA)
# RNA: GGGAGUUCUACAGUCCGACGAUCCUGCACACUACAGUCUCUUUCAAACAAGUACACUGCGUUGCCAUGGUGAUCACCAAACACCUGGACUUCUACAUGCCUUGGAGUGUCCACGAACUUCUCGAUCAACAUUGCAUCAUCAUUCAACAGAGGAUUGAGCAUCA
# B12: 49705422_49710499_381_CDS_ENSG00000102531_ENST00000398316|human|control|control (ssRNA)
# RNA: GGGAGUUCUACAGUCCGACGAUCAAAGUUGGACCUUCCAUGUGUAGAGUGAGCAUCUACAUCUCCAUAGACUUGUGAAGACUGAUACUGUGGCAUAUACUGUGUUGUCAUGUCUCCAGCUCCAGUCACGGGUGAGUACAUAUGCAACAGAGGAUUGAGCAUCA
# B13: chr1:39494564:39494565:+_ENSG00000168653_ENST00000372967|hu_hu|hu_hu_hu_mus_True|1_1 (ssRNA)
# RNA: GGGAGUUCUACAGUCCGACGAUCAUGCAUUCGCCUCAUCGUUUUGUACCGAAGCAAGCACUCUUCGAAGUCAUCGAACUCUAUCUUGCACUCCUUUUUCGCCCGGGUCCCACCGAUCCCGUGUGCACACUCUAUCCAUUCUUUCAACAGAGGAUUGAGCAUCA
# B14: 117841126_117842589_621_3pUTR_ENSMUSG00000033326_ENSMUST00000106406|mouse|control|control (ssRNA)
# RNA: GGGAGUUCUACAGUCCGACGAUCCUUCUCCACCAGGUCCAGGAUGGUCUUCAGCCGGCCGAUAUUCCACUCAUCAACGUGCUGUUCAUAGAGAGUACCAUUCACGUCUGCUCCAUAGAUGGGAGGAUUGAAUGUGAGGUUUUUCAACAGAGGAUUGAGCAUCA
# B15: chr2:166765161:166765162:+_ENSMUSG00000002718_ENSMUST00000002790|mus_hu|motif|central (ssRNA)
# RNA: GGGAGUUCUACAGUCCGACGAUCGGAUAAACAUAUUGCUUCAAACAUGUAGUGAUUAAAGUGAGGUUUGCUUGGGUUCUUACGGACAGCUAAUAGCUUCUGUGUAAGCUGAGUGAUGAGAGUAGGGAUGUAGGGGAUUAUGGCCAACAGAGGAUUGAGCAUCA
# B16: chr16:45382771:45382772:-_ENSMUSG00000022661_ENSMUST00000163230|mus_mus|mus_mus_mus_hu_True|28_38 (ssRNA)
# RNA: B5 RNA with G38A, G39A, C41A, C43A, U105G, A106C
# B17: chr16:45382771:45382772:-_ENSMUSG00000022661_ENSMUST00000163230|mus_mus|mus_mus_mus_hu_True|28_48 (ssRNA)
# RNA: B5 RNA with G38A, G39A, C41A, C43A, U87A
# B18: chr16:8858281:8858282:+_ENSMUSG00000022507_ENSMUST00000023150|mus_mus|FALSE|FALSE (ssRNA)
# RNA: GGGAGUUCUACAGUCCGACGAUCCUCAUGAGGUGAGGAGGUGCUACAUAUUGAAUGCAAUGGAAAAAAGUAACCAGUGCUAAAGUUUUUAAAAAGUUUAAUGGAGCCAAUAAUUCGGCAUAUAAAUUGUGUUCUGGCAGACAUCAACAGAGGAUUGAGCAUCA
# B19: chr16:45382771:45382772:-_ENSMUSG00000022661_ENSMUST00000163230|mus_mus|mus_mus_mus_hu_True|28_108 (ssRNA)
# RNA: B5 RNA with G27A, C30G, A31U, G33A, A36G, G38A, G39A, C41A, C43A
# B20: chr16:8858281:8858282:+_ENSMUSG00000022507_ENSMUST00000023150|mus_mus|motif|central (ssRNA)
# RNA: B18 RNA with U80G, A81G
# B21: chr5:128440902:128440903:+_ENSG00000066583_ENST00000173527|hu_mus|hu_hu_hu_mus_True|38_48 (ssRNA)
# RNA: GGGAGUUCUACAGUCCGACGAUCUUGAACGGUGCUGCCAAGUCCUUUGGGGUAUUGUUCCGUUAUGAUAACUGGAAUCCCUAAGAUCCGGGCCCCUUGCAACAAUCUCUGUCCCACACUAAUGAUGUCCCCAAAGUAUUUGAUCAACAGAGGAUUGAGCAUCA
# B22: chr3:133545784:133545785:-_ENSG00000154917_ENST00000285208|hu_mus|motif|central (ssRNA)
# RNA: GGGAGUUCUACAGUCCGACGAUCGAGGAUGUGAGUGUGUGUAUGUGUGCGCGCGAAGGGUGUAUACACAAGUCUAUCUCGGUGUAUAAUUAUGUACACACAUAUAAAAACUAAACACGUGACGUUUCGAUUAUGCUCGUACAUCAACAGAGGAUUGAGCAUCA
# Biological target: T1, UNK ZnF1-3 (human, UniProt Q9C0B0 31-174)
# T1 sequence: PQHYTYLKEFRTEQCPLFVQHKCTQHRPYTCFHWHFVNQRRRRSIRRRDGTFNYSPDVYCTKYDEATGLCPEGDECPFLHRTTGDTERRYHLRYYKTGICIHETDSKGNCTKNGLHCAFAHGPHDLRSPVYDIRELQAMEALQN
# Experiment: nsRBNS (natural sequence RNA bind-n-seq); RBNS binding buffer (assumed for nsRBNS): 25 mM Tris pH 7.5, 150 mM KCl, 3 mM MgCl2, 0.01% Triton X-100, 500 ug/ml BSA, 20 U/ml SUPERase-In, 4 C; UNK is unkempt and MSI1 is Musashi-1; names of the RNAs are library labels; protein concentration not given here; high values mean tight binding
row,Binder,binding signal [enrichment R]
1,B1,0.844
2,B2,1.34
3,B3,0.801
4,B4,0.494
5,B5,8.35
6,B6,11.4
7,B7,3.32
8,B8,3.92
9,B9,5.08
10,B10,0.897
11,B11,0.969
12,B12,0.997
13,B13,0.706
14,B14,1.09
15,B15,1.62
16,B16,12.5
17,B17,7.16
18,B18,5.62
19,B19,10.2
20,B20,3.41
21,B21,0.772
22,B22,1.66
